Values joined by “and” are separate entries in the source; they are usually repeats but may differ in a detail not shown here. Equal entries are not always repeated. Records with an inconclusive call do not appear. Some compounds were tested as several samples or in several runs, with calls that do not always agree. Active and inactive are the calls of the source. The call rests on the fitted dose curve; in most records, active means well fitted inhibition curve with a large enough effect in the repeat runs; inconclusive means weak or mixed curves; inactive means no such curve, though single readings can be large or run the other way.
Molecular target: Cytochrome P450 2C9 (Homo sapiens) (UniProt P11712)
Assay: Cytochrome P450 Family 2 Subfamily C Member 9 (CYP2C9) small molecule antagonists: luciferase reporter qHTS assay (AID 1671198)
Conditions: P450-Glo CYP2C9 enzyme assay, luciferin luminescence; series mostly up to 115 µM; activity change, negative = inhibition: at the top concentration
How it was run: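 P450-Glo proluciferin substrate with CYP2C9 enzyme; 10 min RT preincubation, then NADPH regeneration 1 h at 37C; luciferin detection reagent 20 min RT, luminescence in relative luminescence units.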
Further: nearly all actives have a fitted effect of over 50% in size.
On the % scale 0 is the no-effect control and ±100 the full control effect; potency means the concentration at half of the fitted maximal effect.

Cytochrome P450 2C9 (Homo sapiens), sequence (P11712 whole entry, looked up): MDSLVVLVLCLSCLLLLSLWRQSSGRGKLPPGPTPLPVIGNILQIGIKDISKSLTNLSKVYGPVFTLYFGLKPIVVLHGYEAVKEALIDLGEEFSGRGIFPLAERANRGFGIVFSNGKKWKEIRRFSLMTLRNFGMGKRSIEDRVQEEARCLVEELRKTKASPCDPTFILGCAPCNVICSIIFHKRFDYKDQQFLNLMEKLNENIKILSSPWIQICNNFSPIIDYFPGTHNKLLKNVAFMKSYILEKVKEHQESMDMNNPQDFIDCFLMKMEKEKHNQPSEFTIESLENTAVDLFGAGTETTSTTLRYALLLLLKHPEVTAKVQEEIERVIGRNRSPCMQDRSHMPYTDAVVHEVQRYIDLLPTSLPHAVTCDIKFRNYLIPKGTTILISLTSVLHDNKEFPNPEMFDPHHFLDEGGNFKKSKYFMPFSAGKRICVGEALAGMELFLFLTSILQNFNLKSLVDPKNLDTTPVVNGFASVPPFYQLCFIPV

SMILES | Potency | activity change, negative = inhibition
Nc1cc(-c2ccncc2)c[nH]c1=O | 14.2 µM (active) and 12.3 µM (active) | 
O=C(O)c1ccc([N+](=O)[O-])cc1 |  | -18.4% (inactive)
Cc1cc(=O)[nH]c(C(C)C)n1 | inactive | 
NC(=O)/N=N/C(N)=O | 4 µM (active) and 3.99 µM (active) | 
CCCCCCCCCCCCOCC1CO1 (configuration not stated) |  | -35.3% (inactive)
O=C(O)c1cc(-c2ccccc2)nc2ccccc12 | 43.9 µM (active) | 
OC1CCCC1 | inactive | 
COC(=O)c1ccccc1O |  | -18.7% (inactive)
Cc1ccc(N)c(S(=O)(=O)O)c1 | 45.4 µM (active) | 
CCCCOCCOCCOC(=O)CCCCC(=O)OCCOCCOCCCC | 11.3 µM (active) and 17.8 µM (active) | 
CCCCC(CC)COC(C)=O (configuration not stated) | inactive | 
CC1=C(/C=C/C(C)=C/C=C/C(C)=C/CO)C(C)(C)CCC1 | 64.1 µM (active) and 37.5 µM (active) | 
Cc1cc(Cc2ccc(N)c(C)c2)ccc1N | 6.33 µM (active) and 25.2 µM (active) | 
NCCc1ccc(O)c(O)c1 |  | 25.8% [at 53 µM] (inactive)
C=C(C#N)C(=O)OCC | inactive and 63.3 µM (active) | 
O=[N+]([O-])C(CO)(CO)CO | 79.6 µM (active) | 
CCOC(=O)/C=C\C(=O)OCC |  | 1.43% (inactive)

SMILES | Potency | activity change, negative = inhibition
CC(C)(N=C=O)c1cccc(C(C)(C)N=C=O)c1 |  | -13.3% (inactive)
CC[Si](OC(C)=O)(OC(C)=O)OC(C)=O | 71 µM (active) and inactive | 
C=C(C)C(=O)OCCCCCCCCCCCC | inactive | 
C=C(C)C(=O)OCCC[Si](OC)(OC)OC | 15.7 µM (active) | 
COCC(C)O (configuration not stated) | inactive | 
O=C1CCCCC1 |  | 2.42% (inactive)
CCCCCCCCCCCCN | 22.6 µM (active) and 6.33 µM (active) and 32.2 µM (active) | 
CC1CC(OC(=O)c2ccccc2O)CC(C)(C)C1 (configuration not stated) | inactive and 44.8 µM (active) | 
CC1(C)O[C@@H]2C[C@H]3[C@@H]4C[C@H](F)C5=CC(=O)CC[C@]5(C)[C@H]4[C@@H](O)C[C@]3(C)[C@]2(C(=O)CO)O1 |  | -8.4% [at 53 µM] (inactive)
C[C@@H]1O[C@@H](OC[C@H]2O[C@@H](Oc3c(-c4ccc(O)c(O)c4)oc4cc(O)cc(O)c4c3=O)[C@H](O)[C@@H](O)[C@@H]2O)[C@H](O)[C@H](O)[C@H]1O | inactive | 
Clc1ccc(Cl)c(Cl)c1Cl | inactive | 
CC(C)Cc1ccccc1 | inactive | 
OCC#CCO |  | -12.4% (inactive)
C=C(C)C(=O)OCC(CC)(COC(=O)C(=C)C)COC(=O)C(=C)C | 14.4 µM (active) and 15.6 µM (active) | 
O=C(c1cc(O)c(O)c(O)c1)c1ccc(O)c(O)c1O | 3.16 µM (active) and 50.2 µM (active) and inactive | 
C=C(C)C(=O)OCCCCCC | inactive | 

Molecular target: Cytochrome P450 1A2 (Homo sapiens) (UniProt P05177)
Assay: Cytochrome P450 Family 1 Subfamily A Member 2 (CYP1A2) small molecule antagonists: luciferase reporter qHTS assay (AID 1671199)
Conditions: P450-Glo CYP1A2 enzyme, luciferin luminescence, 1 h; series mostly up to 115 µM; activity change, negative = inhibition: at the top concentration
How it was run: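 P450-Glo CYP1A2, 1536-well qHTS: enzyme/proluciferin substrate + cpd (DMSO), 10 min RT; NADPH regen, 1 h RT; detection reagent, 20 min; luminescence, RLU.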

Cytochrome P450 1A2 (Homo sapiens), sequence (P05177 whole entry, looked up): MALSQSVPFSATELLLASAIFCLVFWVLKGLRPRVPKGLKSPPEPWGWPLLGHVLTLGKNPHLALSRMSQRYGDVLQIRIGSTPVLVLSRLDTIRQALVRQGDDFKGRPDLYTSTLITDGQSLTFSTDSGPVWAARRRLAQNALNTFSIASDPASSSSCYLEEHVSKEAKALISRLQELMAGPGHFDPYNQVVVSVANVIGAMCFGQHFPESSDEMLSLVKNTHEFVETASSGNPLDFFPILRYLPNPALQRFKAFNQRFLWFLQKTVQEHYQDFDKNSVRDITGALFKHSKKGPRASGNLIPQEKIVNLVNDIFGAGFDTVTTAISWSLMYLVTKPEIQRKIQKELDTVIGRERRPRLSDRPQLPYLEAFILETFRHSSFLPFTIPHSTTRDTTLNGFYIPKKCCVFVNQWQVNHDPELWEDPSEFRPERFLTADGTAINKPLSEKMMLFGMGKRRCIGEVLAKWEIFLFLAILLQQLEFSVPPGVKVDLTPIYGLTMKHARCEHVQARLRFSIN

SMILES | Potency | activity change, negative = inhibition
Nc1cc(-c2ccncc2)c[nH]c1=O | 35.6 µM (active) | 
Oc1ccc(OCc2ccccc2)cc1 | 19.6 µM (active) and 15.5 µM (active) | 
CCOC(=O)C1OC1c1ccccc1 (configuration not stated) | 32.4 µM (active) and 22.4 µM (active) | 
O=C(O)c1ccc([N+](=O)[O-])cc1 |  | -3.62% (inactive)
NC(=O)/N=N/C(N)=O | 17.9 µM (active) and 15.9 µM (active) | 
CCCCCCCCCCCCOCC1CO1 (configuration not stated) | 63.4 µM (active) | 
O=S(=O)(O)CCS | inactive | 
O=C(O)c1cc(-c2ccccc2)nc2ccccc12 | 36.9 µM (active) | 
OC1CCCC1 |  | -9.46% (inactive)
COC(=O)c1ccccc1O | 6.35 µM (active) | 
CCCCOCCOCCOC(=O)CCCCC(=O)OCCOCCOCCCC |  | -25.8% (inactive)
CCCCC(CC)COC(C)=O (configuration not stated) |  | -10.4% (inactive)
CC1=C(/C=C/C(C)=C/C=C/C(C)=C/CO)C(C)(C)CCC1 | 20.3 µM (active) | 
Cc1cc(Cc2ccc(N)c(C)c2)ccc1N | 6.33 µM (active) and 14.2 µM (active) | 
C=C(C#N)C(=O)OCC |  | -0.941% (inactive)
O=[N+]([O-])C(CO)(CO)CO |  | -26% (inactive)
CCOC(=O)/C=C\C(=O)OCC | inactive | 

SMILES | Potency | activity change, negative = inhibition
CC(C)(N=C=O)c1cccc(C(C)(C)N=C=O)c1 | inactive | 
CC[Si](OC(C)=O)(OC(C)=O)OC(C)=O |  | -13.6% (inactive)
C=C(C)C(=O)OCCCCCCCCCCCC | inactive | 
C=C(C)C(=O)OCCC[Si](OC)(OC)OC |  | -26.4% (inactive)
COCC(C)O (configuration not stated) |  | -13.8% (inactive)
O=C1CCCCC1 |  | -7.39% (inactive)
CCCCCCCCCCCCN | 16 µM (active) and 2.83 µM (active) and 9.08 µM (active) | 
CC1CC(OC(=O)c2ccccc2O)CC(C)(C)C1 (configuration not stated) | inactive and 27.5 µM (active) | 
O=Nc1ccc(O)cc1 | 31 µM (active) and 39.9 µM (active) | 
CC1(C)O[C@@H]2C[C@H]3[C@@H]4C[C@H](F)C5=CC(=O)CC[C@]5(C)[C@H]4[C@@H](O)C[C@]3(C)[C@]2(C(=O)CO)O1 | inactive | 
C[C@@H]1O[C@@H](OC[C@H]2O[C@@H](Oc3c(-c4ccc(O)c(O)c4)oc4cc(O)cc(O)c4c3=O)[C@H](O)[C@@H](O)[C@@H]2O)[C@H](O)[C@H](O)[C@H]1O |  | -16% (inactive)
Clc1ccc(Cl)c(Cl)c1Cl | inactive and 39.9 µM (active) | 
CC(C)Cc1ccccc1 |  | -4.69% (inactive)
OCC#CCO |  | -21.4% (inactive)
C=C(C)C(=O)OCC(CC)(COC(=O)C(=C)C)COC(=O)C(=C)C | 32.2 µM (active) and 27.8 µM (active) | 
O=C(c1cc(O)c(O)c(O)c1)c1ccc(O)c(O)c1O | 39.8 µM (active) and 39.9 µM (active) and inactive | 
C=C(C)C(=O)OCCCCCC |  | -11.6% (inactive)

Reference: PubChem BioAssay (Tox21)
